“And” between values parts separate entries of the source, which are not always exact repeats. Identical values can stand only once. Results filed as inconclusive are left out. More than one record can exist for a structure, and the calls need not agree. The source made the active and inactive calls. Calls follow the shape of the full dose curve.
assay: qHTS assay to identify small molecule agonists of H2AX - cell viability counter screen (AID 1224847); details: CHO-K1 viability, CellTiter-Glo luminescence, 3 h; series mostly up to 154 µM; activity change, negative = cytotoxicity: at the top concentration; also: nearly all actives have a fitted effect of over 30% in size; as to activity change, negative = cytotoxicity: top concentration of the series differs between compounds
Source text: National Center for Advancing Translational Sciences [NCATS]
NIH Chemical Genomics Center [NCGC]
U.S. Environmental Protection Agency [EPA]
National Institutes of Environmental Health Sciences [NIEHS]
National Toxicology Program [NTP]
U.S. Food and Drug Administration [FDA]
HTRF phospho-H2AX (Ser139) assay (Cisbio Bioassays, US) enables the quantitative detection of the histone variant H2AX when phosphorylated on serine 139. When double-stranded DNA breaks, either by ionizing radiation or endogenous physiological processes, H2AX becomes phosphorylated at Ser139. This phospho-Ser139 serves as a sensitive biomarker for the detection of such breaks, localizing the site of DNA repair. So, HTRF phospho-H2AX Ser139 is a pertinent assay to study genome stability, the cell cycle, DNA repair, and it serves as a biomarker for cancer, and to understand aging. Wild type CHO-K1 cells were used to identify the inducers of Phospho-H2AX Ser 139 from the Tox21 compound collections. Also cytotoxicity of the Tox21 10K compound library against the CHO-K1 cell line was tested by measuring the cell viability using CellTiter-Glo assay (Promega, Madison, WI).
Tox21 Assay Protocol Summary:
The CHO-K1 cells suspended in culture medium containing 10% FBS were dispensed at 1000 cells/ 3 ul/well in 1536-well white wall/solid bottom plates (Greiner Bio-One North America, NC) using a Multidrop Combi (Thermo Fisher Scientific Inc., Waltham, MA). After the assay plates were incubated at 37C overnight, 23 nl of compounds at 15 concentrations (from 5-48 columns) or positive control (from 1 to 4 columns) were transferred to the assay plates using a Pintool station (Wako, San Diego, CA) into each well resulting in a final DMSO concentration of 0.76%. After 3hr incubation at 37C, 3 uL/well CellTiter-Glo luminescent cell viability reagent (Promega Corporation, Madison, WI) was added using a Flying Reagent Dispenser (FRD) (Aurora Discovery, CA). After incubation at room temperature for 30 min, the luminescence intensity was read using a ViewLux plate reader (PerkinElmer, Waltham, MA).
% is scaled to controls: 0 for no effect and ±100 for the full control effect; potency is read from the fitted curve at half-maximal effect.

Row | SMILES | activity change, negative = cytotoxicity | Potency
1 | CC(C)C(=O)c1c(C(C)C)nn2ccccc12 | 9.42% [at 70.9 µM] (inactive) | –
2 | CCc1ccc(C(c2ccc(CC)cc2)C(Cl)Cl)cc1 | – | 115 µM (active)
3 | C=C(C)C1CC=C(C)C(OC(C)=O)C1 (stereo not given) | – | inactive
4 | Nc1ccc(O)cc1 | 10.9% [at 70.9 µM] (inactive) | –
5 | COC(=O)c1cccc(C(=O)OC)c1 | – | inactive
6 | C=CC(=O)OCCCCCCCC | -2.16% (inactive) | –
7 | CCCCN(CCO)CCCC | -0.247% (inactive) | –
8 | CCn1c2ccccc2c2cc(N)ccc21 | -14.4% (inactive) | –
9 | Cc1scc2c1N(C(=O)CN1CCN(C)CC1)c1ccccc1NC2=O | 1.74% [at 70.9 µM] (inactive) | –
10 | CC(C)(C)c1cc(C(C)(C)C)c(O)c(C(C)(C)C)c1 | – | 101 µM (active)
11 | C1COC(NC(C2CC2)C2CC2)=N1 | 3.16% [at 70.9 µM] (inactive) | –
12 | O=c1n(CC2CO2)c(=O)n(CC2CO2)c(=O)n1CC1CO1 (stereo not given) | – | inactive
13 | CCCCCCCCCCCC[N+](C)(C)C | – | 113 µM (active) and inactive
14 | CCN1CCCC1CNC(=O)c1cc(S(=O)(=O)CC)c(N)cc1OC (stereo not given) | 1.06% [at 70.9 µM] (inactive) | –
15 | Nc1nc(=S)c2[nH]cnc2[nH]1 | -15.3% (inactive) | –
16 | COC(c1ccccc1)(c1ccccc1)[C@H](Oc1nc(C)cc(C)n1)C(=O)O | -1.79% [at 70.9 µM] (inactive) | –
17 | O=C(O)c1cccc(C(=O)O)c1 | – | inactive
18 | CC(C)CCCCCCc1ccc(O)cc1 | – | 91.4 µM (active) and 56.6 µM (active)
19 | CCC(C)(C)C(=O)O[C@H]1C[C@@H](C)C=C2C=C[C@H](C)[C@H](CC[C@@H]3C[C@@H](O)CC(=O)O3)[C@H]21 | – | inactive
20 | CCCCCCCCCCCCc1ccccc1O | – | 55.9 µM (active) and 40.1 µM (active)

Row | SMILES | activity change, negative = cytotoxicity | Potency
21 | CC(C)(C)c1ccccc1 | 4.6% (inactive) | –
22 | CCC[C@H](N[C@@H](C)C(=O)N1[C@H](C(=O)O)C[C@@H]2CCCC[C@@H]21)C(=O)OCC | – | inactive
23 | CN(C)c1ccc2nc3ccc(=[N+](C)C)cc-3sc2c1 | – | 21.7 µM (active) and 45 µM (active) and 43.8 µM (active)
24 | Cc1ccc(-c2cc(C(F)(F)F)nn2-c2ccc(S(N)(=O)=O)cc2)cc1 | – | 100 µM (active) and 113 µM (active)
25 | c1cc(C(c2ccc(OCC3CO3)cc2)C(c2ccc(OCC3CO3)cc2)c2ccc(OCC3CO3)cc2)ccc1OCC1CO1 (stereo not given) | – | inactive
26 | Cc1ccc(S(=O)(=O)Oc2ccc(N=Nc3ccc(-c4ccc(N=Nc5c(O)ccc6cc(S(=O)(=O)O)cc(S(=O)(=O)O)c56)c(C)c4)cc3C)cc2)cc1 | – | 45.2 µM (active) and 29.3 µM (active)
27 | CCN(CC)CCOc1ccc(/C(=C(\Cl)c2ccccc2)c2ccccc2)cc1 | – | 81.7 µM (active)
28 | CC(C)(C)c1ccc(O)c(C(C)(C)C)c1 | – | 89.4 µM (active)
29 | O=Cc1ccc(Cl)cc1 | -0.212% (inactive) | –
30 | O=C1CC2(CCCC2)CC(=O)N1CCCCN1CCN(c2ncccn2)CC1 | 2.78% [at 70.9 µM] (inactive) | –
31 | CC(=O)C1=C(C)[C@@H]2C[C@@]3(C1)[C@H](C)CC[C@H]3C2(C)C | – | inactive
32 | COc1cc(C(=S)N2CCOCC2)ccc1O | -2.8% [at 70.9 µM] (inactive) | –
33 | CCCCC/C=C/CC1CC(=O)OC1=O (stereo not given) | 7.38% (inactive) | –
34 | CC(=O)Nc1ccc(C(=O)CCl)cc1 | 0.334% (inactive) | –
35 | O=C1Nc2ccccc2C1(c1ccc(O)cc1)c1ccc(O)cc1 | – | inactive
36 | O=S(=O)(O)c1ccc2nc(-c3ccccc3)[nH]c2c1 | – | 30.3 µM (active) and 22 µM (active)
37 | COC(=O)/C=C/c1ccccc1 | – | inactive
38 | Cc1cc(OCCOCC[N+](C)(C)Cc2ccccc2)ccc1C(C)(C)CC(C)(C)C | – | 100 µM (active) and 55.2 µM (active)
39 | Nc1ccc2cc3ccccc3cc2c1 | – | inactive
40 | CC[C@H]1CN2CCc3cc(OC)c(OC)cc3[C@@H]2C[C@@H]1C[C@H]1NCCc2cc(OC)c(OC)cc21 | – | inactive

Reference: PubChem BioAssay (Tox21)
